The source of these data is PubChem BioAssay.

SMILES strings stand for the structures. A number with no mark means an inactive call. For some of these results: Entries with a potency or affinity are not part of this list. Calls of active or inactive are those of the source. Unless noted, how the calls were made is not given here.

The nature of assay [1]: antimalarial activity against Dd2 strain (AID 2302;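 active means growth inhibition above 50% at the single 2 µM test dose, taken to imply half-maximal potency below 2 µM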;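 further: 0% = DMSO untreated growth and 100% = chloroquine plus artemisinin killed control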). Particulars: P. falciparum Dd2 in RBCs, LDH growth readout, 72 h; at 2 µM; hits give high values.
Assay [2] in a line: HepG2 cytotoxicity, primary screen, cytotoxicity control for P. falciparum antimalarial project, cell-based, ATP luminescence (AID 2303;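 active means inhibition above 50%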;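 further: 0% = DMSO wells and 100% = digitonin-killed cells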). Particulars: HepG2 viability, 24-48 h, at 10 µM, hits give high values.
Assay [3] deals with L-lactate dehydrogenase (Plasmodium falciparum (isolate CDC / Honduras)) (UniProt Q27743). Put plainly: PfLDH activity inhibition – cell lysate, 3D7 strain, counter-screen for P. falciparum growth inhibition project (AID 2304).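 Further: 0% = vehicle and 100% = reference inhibitor.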 Particulars: P. falciparum 3D7 crude extract, LDH APAD/NBT absorbance; at 2 µM; hits give high values.
Chain of L-lactate dehydrogenase (Plasmodium falciparum (isolate CDC / Honduras)) (Q27743 whole entry, looked up): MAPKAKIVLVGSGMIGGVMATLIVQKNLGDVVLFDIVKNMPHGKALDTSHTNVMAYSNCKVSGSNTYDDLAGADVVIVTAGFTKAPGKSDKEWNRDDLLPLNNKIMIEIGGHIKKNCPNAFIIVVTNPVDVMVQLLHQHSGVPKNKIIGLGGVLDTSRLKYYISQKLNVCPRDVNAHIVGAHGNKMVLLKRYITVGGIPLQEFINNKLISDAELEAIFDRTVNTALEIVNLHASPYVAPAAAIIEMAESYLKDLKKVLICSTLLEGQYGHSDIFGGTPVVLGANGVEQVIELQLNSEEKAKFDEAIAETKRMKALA
The nature of assay [4]: inhibition of 3D7 malaria parasite growth – strain 3D7 (AID 2306).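 Further: 0% = DMSO wells and 100% = chloroquine plus artemisinin control wells.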 As to conditions: P. falciparum 3D7 erythrocytic growth, LDH absorbance, 72 h; at 2 µM; hits give high values.
For assay [5], the target named is Calcium-dependent protein kinase 1 (Plasmodium falciparum (isolate 3D7)) (UniProt P62344). Put plainly: PfCDPK1 kinase inhibitors, biochemical, TCAMS library (AID 1159585; cut-off not given, nearly all actives have IC50 up to about 0.98 µM;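 further: inhibitors leave more ATP so luminescence rises with inhibition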). As to conditions: recombinant PfCDPK1, Kinase-Glo ATP depletion luminescence.
Chain of Calcium-dependent protein kinase 1 (Plasmodium falciparum (isolate 3D7)) (P62344 whole entry, looked up): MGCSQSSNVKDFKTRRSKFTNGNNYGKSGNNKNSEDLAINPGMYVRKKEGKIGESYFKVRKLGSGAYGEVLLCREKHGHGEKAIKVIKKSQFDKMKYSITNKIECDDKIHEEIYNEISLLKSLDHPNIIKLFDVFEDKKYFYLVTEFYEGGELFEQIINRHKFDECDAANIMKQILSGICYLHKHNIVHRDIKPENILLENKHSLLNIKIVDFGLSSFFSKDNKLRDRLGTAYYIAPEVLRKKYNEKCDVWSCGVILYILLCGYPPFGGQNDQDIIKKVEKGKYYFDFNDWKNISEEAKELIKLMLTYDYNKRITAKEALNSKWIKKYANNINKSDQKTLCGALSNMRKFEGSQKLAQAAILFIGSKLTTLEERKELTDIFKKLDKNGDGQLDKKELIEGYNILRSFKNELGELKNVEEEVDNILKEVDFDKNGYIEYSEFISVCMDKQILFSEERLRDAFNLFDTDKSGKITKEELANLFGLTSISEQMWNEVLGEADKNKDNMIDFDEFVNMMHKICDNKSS
Assay [6] concerns the target Plasmodium falciparum protein kinase 6 (PK6, PF3D7_1337100) (UniProt Q8IDW1). Put plainly: PfPK6 kinase inhibitors, biochemical, TCAMS library (AID 1159586). Particulars: recombinant PfPK6, Kinase-Glo ATP depletion luminescence.
In assay [7] the target is Protein kinase 7 (PK7), Plasmodium falciparum 3D7 (PF3D7_0213400) (UniProt Q7YTF7). Put plainly: inhibition of Plasmodium PK7 catalytic activity – biochemical, TCAMS antimalarial set, Kinase-Glo luminescence (AID 1159587). Particulars: recombinant PfPK7, Kinase-Glo ATP depletion luminescence.
Chain of Protein kinase 7 (PK7), Plasmodium falciparum 3D7 (PF3D7_0213400) (Q7YTF7 1-343): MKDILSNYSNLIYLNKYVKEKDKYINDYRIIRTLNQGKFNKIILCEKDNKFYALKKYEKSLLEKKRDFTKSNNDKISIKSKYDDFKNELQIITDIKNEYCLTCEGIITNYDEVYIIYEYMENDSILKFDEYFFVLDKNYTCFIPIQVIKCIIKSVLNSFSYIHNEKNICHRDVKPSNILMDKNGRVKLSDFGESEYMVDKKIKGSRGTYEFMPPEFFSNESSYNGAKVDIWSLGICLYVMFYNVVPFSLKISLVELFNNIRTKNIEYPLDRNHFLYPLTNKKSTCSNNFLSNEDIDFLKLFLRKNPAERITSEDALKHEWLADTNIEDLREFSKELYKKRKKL
Assay [8] has as its target Calcium-dependent protein kinase 4 (Plasmodium falciparum (isolate 3D7)) (UniProt Q8IBS5). Put plainly: PfCDPK4 kinase inhibitors, biochemical, TCAMS library (AID 1159588; cut-off not given, nearly all actives have IC50 up to about 0.91 µM). Particulars: recombinant PfCDPK4, Kinase-Glo ATP depletion luminescence.

Chain of Plasmodium falciparum protein kinase 6 (PK6, PF3D7_1337100) (Q8IDW1 1-305): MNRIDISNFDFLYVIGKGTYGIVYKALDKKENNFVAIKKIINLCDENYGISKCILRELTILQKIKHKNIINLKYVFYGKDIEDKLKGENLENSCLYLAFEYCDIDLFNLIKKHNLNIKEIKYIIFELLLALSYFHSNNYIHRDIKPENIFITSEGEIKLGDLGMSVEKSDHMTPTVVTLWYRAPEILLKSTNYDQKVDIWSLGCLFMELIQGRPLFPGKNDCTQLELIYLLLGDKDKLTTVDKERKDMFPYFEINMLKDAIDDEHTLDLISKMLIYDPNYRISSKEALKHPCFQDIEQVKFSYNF
Chain of Calcium-dependent protein kinase 4 (Plasmodium falciparum (isolate 3D7)) (Q8IBS5 whole entry, looked up): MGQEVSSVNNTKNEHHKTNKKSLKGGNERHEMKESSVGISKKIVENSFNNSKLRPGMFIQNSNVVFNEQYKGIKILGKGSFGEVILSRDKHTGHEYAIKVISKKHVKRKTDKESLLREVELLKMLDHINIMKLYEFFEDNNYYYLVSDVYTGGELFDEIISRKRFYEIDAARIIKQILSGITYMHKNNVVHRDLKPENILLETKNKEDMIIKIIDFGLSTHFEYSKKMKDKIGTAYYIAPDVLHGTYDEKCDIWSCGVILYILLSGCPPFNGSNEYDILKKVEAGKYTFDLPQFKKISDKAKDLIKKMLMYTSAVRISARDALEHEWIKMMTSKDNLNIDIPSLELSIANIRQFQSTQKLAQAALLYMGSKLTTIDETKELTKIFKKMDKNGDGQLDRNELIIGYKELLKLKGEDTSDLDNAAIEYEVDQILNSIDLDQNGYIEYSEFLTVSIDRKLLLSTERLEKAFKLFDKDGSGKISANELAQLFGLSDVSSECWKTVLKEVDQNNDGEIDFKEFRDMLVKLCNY

In the case of `CS(=O)(=O)N1CC2(CCN(CCC(NC(=O)NCc3ccccc3Cl)c3ccc(Cl)c(Cl)c3)CC2)c2ccccc21` (stereo not given), the values for the growth inhibition in assay [1] and in assay [4] were 98% (active) and 85% (active), respectively. Moreover, the inhibition was 12% in assay [2] and -7% in assay [3]. Also, the outcome in assay [5], in assay [6], in assay [7] and in assay [8] was inactive.

On to `Cc1cc(N[C@@H](CC(C)C)C(=O)NCCc2ccccc2)nc(NCC2CCCCC2)n1`, for which the growth inhibition in assay [1] was 65% (active); in assay [4], 97% (active). In addition, the figures for the inhibition in assay [2] and in assay [3] were 19% and -1%, respectively. In addition, the result in assay [5], in assay [6], in assay [7] and in assay [8] was inactive.

As to `O=C(Nc1ccc(C(=O)Oc2cccc3ccccc23)cc1)N[C@@H](Cc1ccc(O)cc1)C(=O)NC1CCN(Cc2ccc(O)cc2)C1` (stereo not given in full), the growth inhibition in assay [1] was -5%; in assay [4], 87% (active). The results for the inhibition in assay [2] and in assay [3] were -1% and 1%, respectively. The outcome in assay [5], in assay [6], in assay [7] and in assay [8] was inactive.

With `CC(C)N1CCN(C(CN2CCN(CCCOc3cccc4ccccc34)CC2)c2ccc(F)cc2)CC1` (stereo not given), the growth inhibition is 75% (active) in assay [1] and 101% (active) in assay [4]. In addition, the values for the inhibition in assay [2] and in assay [3] were 54% (active) and 4%, respectively. Besides, the outcome in assay [5], in assay [6], in assay [7] and in assay [8] was inactive.

As for `COc1cc2c(cc1N1C[C@@H](C)N[C@@H](C)C1)N(C(=O)c1ccc(-c3ccc(-c4ncc[nH]4)cc3C)cc1)CC2`, the growth inhibition in assay [1] was 58% (active); in assay [4], 98% (active). Besides, the inhibition in assay [2] was 7%; in assay [3], -2%. Moreover, the outcome in assay [5], in assay [6], in assay [7] and in assay [8] was inactive.

In the case of `Cc1c(-c2ccccc2)ccc2[nH]cc(CC#N)c12`, the figures for the growth inhibition in assay [1] and in assay [4] were 85% (active) and 95% (active), respectively. In addition, the inhibition in assay [2] is 2%; in assay [3] it was -2%. Also, the outcome in assay [5], in assay [6], in assay [7] and in assay [8] was inactive.

For the molecule `COc1cc2nc(NCCc3ccccc3)nc(NCCc3ccccc3)c2cc1OC`, the values for the growth inhibition in assay [1] and in assay [4] were 100% (active) and 101% (active), respectively. The inhibition in assay [2] was 99% (active); in assay [3], 2%. Further, the outcome in assay [5], in assay [6], in assay [7] and in assay [8] was inactive.

With `Clc1cccc(CNC2CCN(CC3CCCCC3)CC2)c1`, the growth inhibition in assay [1] was 24%; in assay [4] it was 97% (active). Further, the inhibition in assay [2] was 4%; in assay [3], -2%. Also, the outcome in assay [5], in assay [6], in assay [7] and in assay [8] was inactive.

For the molecule `O=C(/C=C/c1ccc(Cl)c(Cl)c1)NCCCCCN1CCC(c2c[nH]c3c(-c4ccccc4)cccc23)CC1`, the growth inhibition in assay [1] was 40%; in assay [4] it was 99% (active). The results for the inhibition in assay [2] and in assay [3] were 74% (active) and -2%, respectively. The result in assay [5], in assay [6], in assay [7] and in assay [8] was inactive.

On to `COc1ccc2nccc([C@@H](O)CN3CCC(NC(=O)/C=C/c4ccc(F)c5ccccc45)CC3)c2c1`, for which the growth inhibition was 75% (active) in assay [1] and 100% (active) in assay [4]. The values for the inhibition in assay [2] and in assay [3] were 37% and 0%, respectively. Moreover, the outcome in assay [5], in assay [6], in assay [7] and in assay [8] was inactive.

Take `CCN(CC)c1ccc(C(c2ccc(N(CC)CC)cc2)c2cccc([N+](=O)[O-])c2)cc1`: the figures for the growth inhibition in assay [1] and in assay [4] were 68% (active) and 91% (active), respectively. Further, the inhibition was 39% in assay [2] and -1% in assay [3]. Further, the outcome in assay [5], in assay [6], in assay [7] and in assay [8] was inactive.

On to `CCN(CC)CCN(CCCc1ccc(-c2ccc(C(F)(F)F)cc2)cc1)C(=O)Cn1c(CCc2cccc(F)c2F)nc(=O)c2c1CCC2`, for which the growth inhibition was 27% in assay [1] and 92% (active) in assay [4]. In addition, the inhibition in assay [2] is 38%; in assay [3], -2%. Moreover, the result in assay [5], in assay [6], in assay [7] and in assay [8] was inactive.

`Cc1ccc(Cc2cnc(NCCSCc3ccc(CN(C)C)s3)[nH]c2=O)cn1`: the growth inhibition was -5% in assay [1] and 95% (active) in assay [4]. In addition, the inhibition is 3% in assay [2] and 0% in assay [3]. Moreover, the outcome in assay [5], in assay [6], in assay [7] and in assay [8] was inactive.

For the molecule `O=C(/C=C/c1ccc(I)cc1)NCCCCCN1CCC(c2c[nH]c3ccc(O)cc23)CC1`, the figures for the growth inhibition in assay [1] and in assay [4] were 1% and 97% (active), respectively. The inhibition is 14% in assay [2] and 2% in assay [3]. Also, the outcome in assay [5], in assay [6], in assay [7] and in assay [8] was inactive.

As to `NC(=O)c1cccc(C(=O)Nc2cccc(-c3cccc(-c4nc5ccc(F)cc5[nH]4)c3)c2)c1`, the growth inhibition was 73% (active) in assay [1] and 100% (active) in assay [4]. Further, the inhibition in assay [2] was 47%; in assay [3], 1%. For the same molecule, the result in assay [5], in assay [6], in assay [7] and in assay [8] was inactive.

In the case of `Cc1cccc2[nH]c(-c3ccc(-c4ccc(CNCCc5ccncc5)cc4)cc3)nc12`, the results for the growth inhibition in assay [1] and in assay [4] were 98% (active) and 100% (active), respectively. Besides, the values for the inhibition in assay [2] and in assay [3] were 34% and 0%, respectively. Besides, the outcome in assay [5], in assay [6], in assay [7] and in assay [8] was inactive.

Turning to `CCCCN(C(=O)c1ccccc1Cl)c1nnc(-c2ccccc2C)s1`, the values for the growth inhibition in assay [1] and in assay [4] were 86% (active) and 90% (active), respectively. Further, the inhibition in assay [2] is 12%; in assay [3], 0%. Also, the result in assay [5], in assay [6], in assay [7] and in assay [8] was inactive.

Take `O=C(c1cncc(-c2ccccc2)c1)N(Cc1cncn1Cc1ccccc1F)CC1CC1`: the growth inhibition in assay [1] was 0%; in assay [4], 100% (active). Also, the inhibition in assay [2] was -5%; in assay [3], -4%. The result in assay [5], in assay [6], in assay [7] and in assay [8] was inactive.

Turning to `CC(C)c1ccc(NC(=S)NN=Cc2ccccn2)cc1`, the growth inhibition in assay [1] is 98% (active); in assay [4], 100% (active). For the same molecule, the inhibition was 47% in assay [2] and -12% in assay [3]. The outcome in assay [5], in assay [6], in assay [7] and in assay [8] was inactive.

With `Cc1nnsc1C(=O)Nc1cccc(-c2cccc(-c3nc4ccccc4[nH]3)c2)c1`, the values for the growth inhibition in assay [1] and in assay [4] were 34% and 100% (active), respectively. Also, the values for the inhibition in assay [2] and in assay [3] were 14% and 1%, respectively. Besides, the outcome in assay [5], in assay [6], in assay [7] and in assay [8] was inactive.
